The whole screen tested about 310,000 compounds, of which about 2,200 (0.71%) showed an effect of 50% or more. The effect is printed as a negative number. This is one part of a sample in which strong results are shown more often than they occur.
Target: human ether-à-go-go-related gene (hERG) potassium channel (human, UniProt Q12809)
Assay: primary screen, population patch clamp on CHO cells stably expressing hERG; higher = less effect of the substance

Sequence of human ether-à-go-go-related gene (hERG) potassium channel (Q12809 whole entry, looked up): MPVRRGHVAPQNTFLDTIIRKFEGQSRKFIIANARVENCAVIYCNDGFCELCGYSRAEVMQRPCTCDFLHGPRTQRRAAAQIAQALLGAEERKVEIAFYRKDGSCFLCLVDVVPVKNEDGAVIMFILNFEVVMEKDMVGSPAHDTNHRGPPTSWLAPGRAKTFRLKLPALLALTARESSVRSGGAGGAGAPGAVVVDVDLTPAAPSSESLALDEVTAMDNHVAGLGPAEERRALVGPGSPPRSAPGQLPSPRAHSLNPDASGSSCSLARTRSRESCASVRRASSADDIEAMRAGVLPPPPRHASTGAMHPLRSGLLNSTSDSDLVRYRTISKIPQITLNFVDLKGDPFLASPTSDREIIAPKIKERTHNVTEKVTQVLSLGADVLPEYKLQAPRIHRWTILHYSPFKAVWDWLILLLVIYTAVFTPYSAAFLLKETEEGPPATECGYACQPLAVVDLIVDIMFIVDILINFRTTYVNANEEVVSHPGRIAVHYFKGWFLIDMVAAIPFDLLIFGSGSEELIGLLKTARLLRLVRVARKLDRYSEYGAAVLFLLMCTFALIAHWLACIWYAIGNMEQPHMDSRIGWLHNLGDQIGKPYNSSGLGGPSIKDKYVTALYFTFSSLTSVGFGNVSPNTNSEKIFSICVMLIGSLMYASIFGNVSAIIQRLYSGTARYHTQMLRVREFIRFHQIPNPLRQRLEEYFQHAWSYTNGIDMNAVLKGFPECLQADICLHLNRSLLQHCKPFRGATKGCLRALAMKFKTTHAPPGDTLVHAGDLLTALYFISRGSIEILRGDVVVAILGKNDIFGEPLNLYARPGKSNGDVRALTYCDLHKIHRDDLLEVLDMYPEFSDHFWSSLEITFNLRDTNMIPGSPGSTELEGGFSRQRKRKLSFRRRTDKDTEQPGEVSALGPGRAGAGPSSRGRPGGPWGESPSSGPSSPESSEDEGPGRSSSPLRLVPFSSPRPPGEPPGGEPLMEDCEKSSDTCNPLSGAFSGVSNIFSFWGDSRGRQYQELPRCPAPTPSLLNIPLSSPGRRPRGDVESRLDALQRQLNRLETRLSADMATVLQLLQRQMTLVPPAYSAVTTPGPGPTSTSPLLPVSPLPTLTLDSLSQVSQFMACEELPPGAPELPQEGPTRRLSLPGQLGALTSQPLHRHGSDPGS

| Compound | hERG current change (%, negative = inhibition) at 1uM |
| --- | --- |
| CCCn1nc(C(=O)Nc2ccc(N3CCOCC3)cc2)c2ccccc2c1=O | 1.6% |
| Cc1csc(NC(=O)CSc2nnc(-c3ccoc3C)n2Cc2ccco2)n1 | -78.4% |
| O=C(c1ccc(-c2ccc([N+](=O)[O-])cc2)o1)N1CCCCCCC1 | -6.48% |
| COc1cccc(C(=O)NC2CC3CCC(C2)N3Cc2ccccc2)c1 (centres unmarked) | -2.53% |
| O=C1CSC2(CCCCC2)N1CCO | 12.4% |
| COC(=O)CNS(=O)(=O)c1ccc(C)cc1 | 11.1% |
| COc1cccc(C(=O)N2CCN(C(=O)COc3ccc4ccccc4c3)CC2)c1 | -3.85% |
| COc1cc(C(=O)N2CCN(C(=O)COc3ccc4ccccc4c3)CC2)cc(OC)c1OC | -54% |
| CCOC(=O)C1CCN(Cc2ccc(-c3ccccc3)cc2)CC1 | 8.54% |
| CC(=O)N1CCN(c2ccccc2NC(=O)c2cc(Br)ccc2Cl)CC1 | -27% |
| CC(C)(CO)CN1CCC(n2nccc2NC(=O)C2CCCC2)CC1 | 10.2% |
| O=C(O)C(=O)O.c1ccc(-c2ccc(OCCCNC3CCCC3)cc2)cc1 | -54.9% |
| Cc1ccc(NC(=O)CSc2nnc(-c3cccnc3)n2CCN2CCCCC2)cc1 | -53.7% |
| CCCCN1C2=NC(c3ccccc3)CN2c2ccccc21.Cl (centres unmarked) | -50.5% |
| O=C(c1sc2ccccc2c1Cl)N1CCN(c2ncccn2)CC1 | 6.43% |
| CC(C)c1ccc(/C=C(\NC(=O)c2ccccc2)C(=O)NCCN2CCOCC2)cc1 | -21.9% |
| Cc1ccc(C)c(Oc2coc3cc(O)ccc3c2=O)c1 | 0.658% |
| COc1ccc(OC)c(NC(=O)COC(=O)C2CCN(C(=O)c3ccc(Cl)cc3)CC2)c1 | -49.1% |
| Cc1cc(C(=O)N2CCN(c3ccc([N+](=O)[O-])cc3)CC2)c(C)o1 | -35.1% |
| Fc1cccc(CCN2C(=S)NC[C@@H]2CC2CCCCC2)c1 | 8.53% |
| COc1ccccc1N1CCN(C(=O)CCN2C(=O)c3cccc4cccc(c34)C2=O)CC1 | 9.15% |

| Compound | hERG current change (%, negative = inhibition) at 1uM |
| --- | --- |
| O=C(Nc1ccc(S(=O)(=O)NC2CCCCC2)cc1)c1ccc(Br)o1 | 1.61% |
| O=Cc1c(NCCc2ccc(F)cc2)c2ccccc2[nH]c1=O | 4.06% |
| COc1ccc(CN2CCC(CO)(CCOc3ccccc3)CC2)cc1C | -77.6% |
| O=C(CSc1nnc(-c2ccccc2)n1Cc1ccco1)NCc1ccc2c(c1)OCO2 | -22.2% |
| CC1CN(C(C)C)C(C)CC1OC(=O)c1ccccc1 (centres unmarked) | 16.7% |
| O=C(Nc1ccc2c(c1)OCO2)C1CCN(C(=O)c2ccc(Cl)cc2)CC1 | -59.6% |
| COc1ccc(C(=O)OCc2nnc(-c3ccccc3)o2)cc1S(=O)(=O)N1CCOCC1 | 4.07% |
| Cc1cccc(NC(=O)Nc2c(C)n(C)n(-c3ccccc3)c2=O)c1 | 9.37% |
| O=C(/C=C/c1cccnc1)c1cc(F)ccc1O | 8.59% |
| CCNc1nc(N2CCCC2)nc(N2CCCC2)n1 | 0.687% |
| O=C1c2ccccc2C(=O)N1OCc1ccc(Cl)cc1 | 8.72% |
| Cl.c1ccc(CCCN2CCN(CCOC(c3ccccc3)c3ccccc3)CC2)cc1 | -41.9% |
| Cc1cc(C)c(CN2CCCC(CNC(=O)c3ccc(F)cc3)C2)c(-n2cccn2)c1 (centres unmarked) | -85.4% |
| Cn1c(C(=O)c2ccccc2[N+](=O)[O-])nc2ccccc21 | -9.27% |
| CC(=O)c1cccc(OCC(O)CN2CCN(S(=O)(=O)c3c(F)cccc3F)CC2)c1.O=C(O)C(=O)O (centres unmarked) | 1.4% |
| O=C1CC2(CCN(C(=O)c3cccc(Cl)c3)CC2)Oc2ccccc21 | -46.6% |
| CN(C)C=O.Cc1cccc(-n2nnnc2SCC(=O)N(CC(C)C)c2c(N)n(CC(C)C)c(=O)[nH]c2=O)c1 | 4.9% |
| COc1ccc(CN2CCC(n3nccc3NC(=O)C3CCCC3)CC2)cc1 | -47.4% |
| COc1ccc(CCn2c(=N)c(C(=O)NC3CCCCC3)cc3c(=O)n4ccccc4nc32)cc1 | -84.1% |
| CCc1ccc(-c2nc(CN3CCC(C(=O)NCCN(CC)c4ccccc4)CC3)c(C)o2)cc1 | -15.6% |

— article PMC4336329 (PLoS ONE, 2015)
